A selection: hits, their analogues and other compounds. The true share with any hit is near 4.5%.
697 NFkB inh: lowers PMA/ionomycin-induced NF-kB signal in 697 B cells; inhibition, % at 4 µM; 330,000 compounds, 0.33% hits; 697 B-cell NF-kB luciferase reporter, 16 h; in the data active = inhibition above about 35%
Jurkat NFkB inh: lowers PMA/ionomycin-induced NF-kB signal in Jurkat cells | PMA/ionomycin-induced NF-kB luciferase reporter, luminescence | inhibition, % at 4 µM | 330,000 compounds, 0.53% hits | AID 435003; in the data active = inhibition above about 50%
Mdm2-MdmX inh: human Mdm2/MdmX binding inhibition; O15151+Q00987; SaOS-2 split-luciferase Mdm2/MdmX complementation, luminescence; inhibition, % at 8 µM; 330,000 compounds, 3% hits;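 active = inhibition of at least 50% at 8 µM in the primary screen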
Target sequence (O15151 whole entry, looked up): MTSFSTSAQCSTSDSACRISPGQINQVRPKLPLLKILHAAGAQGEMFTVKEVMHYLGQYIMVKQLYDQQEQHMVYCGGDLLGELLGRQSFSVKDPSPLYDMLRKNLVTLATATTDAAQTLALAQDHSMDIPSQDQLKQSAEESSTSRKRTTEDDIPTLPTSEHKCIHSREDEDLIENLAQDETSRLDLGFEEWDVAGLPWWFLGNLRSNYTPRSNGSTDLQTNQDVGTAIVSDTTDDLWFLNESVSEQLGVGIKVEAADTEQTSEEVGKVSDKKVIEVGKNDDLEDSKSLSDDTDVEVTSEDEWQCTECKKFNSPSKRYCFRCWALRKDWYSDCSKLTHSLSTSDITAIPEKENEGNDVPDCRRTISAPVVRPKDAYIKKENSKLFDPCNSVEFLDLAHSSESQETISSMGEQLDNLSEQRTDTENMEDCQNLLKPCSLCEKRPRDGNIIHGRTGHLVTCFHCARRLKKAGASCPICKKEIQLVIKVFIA
Target sequence (Q00987 whole entry, looked up): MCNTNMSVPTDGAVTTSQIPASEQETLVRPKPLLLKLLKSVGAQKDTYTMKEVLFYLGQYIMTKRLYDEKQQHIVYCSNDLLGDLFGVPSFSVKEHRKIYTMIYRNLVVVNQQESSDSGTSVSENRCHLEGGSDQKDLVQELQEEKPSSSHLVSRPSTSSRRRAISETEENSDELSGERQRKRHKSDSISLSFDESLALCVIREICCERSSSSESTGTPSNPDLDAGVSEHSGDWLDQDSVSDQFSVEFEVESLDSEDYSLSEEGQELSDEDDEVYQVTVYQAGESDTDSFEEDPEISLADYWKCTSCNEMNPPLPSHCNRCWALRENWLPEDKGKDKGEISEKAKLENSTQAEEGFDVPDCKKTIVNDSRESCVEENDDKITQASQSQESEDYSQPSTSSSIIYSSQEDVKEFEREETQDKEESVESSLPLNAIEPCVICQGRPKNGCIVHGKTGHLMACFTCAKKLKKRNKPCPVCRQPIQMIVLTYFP
CSC inhib: blocks cancer stem cells. inhibition, % at 7.5 µM. AID 2717. cancer stem cell-like cells viability, luminescence. 300,000 compounds, 1.1% hits; in the data active = inhibition above about 75%; tested in HMLE shEcad cells
aSyn 5UTR inh: 5' untranslated region of α-synuclein, MLPCN primary screen; alpha-synuclein 5'UTR reporter, inhibitor activity; inhibition, % (tested at 7.5 µM); 300,000 compounds, 0.82% hits; in the data active = inhibition above about 60%;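 also: H4 neuroglioblastoma cells stably carrying SNCA 5'UTR luciferase fusion; 0% = DMSO wells and 100% = positive control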
Gli-Sufu antag: blocks Gli-Sufu signaling in a luciferase reporter | Sufu-KO-LIGHT fibroblasts, Gli luciferase reporter luminescence | inhibition, % at 5 µM | 340,000 compounds, 0.74% hits;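 active = inhibition above about 55%, limit read from the data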;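 also: 0% = DMSO-treated cells and 100% = wells with medium but no cells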
Jurkat NFkB conf: inhibitors of the PMA/ionomycin-induced NF-kB reporter in Jurkat cells, retest; inhibition, % at 4 µM; AID 435020; shares compounds with Jurkat NFkB inh; Jurkat NF-kB luciferase, 16 h; 2,700 compounds, 27% hits;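 active = inhibition reaching about 45% at 4 µM in either replicate, limit read from the data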;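 also: plate controls were PMA/ionomycin stimulated DMSO wells for no effect and unstimulated DMSO wells for full effect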
An asterisk follows results filed as active; x = no result given.

SMILES	697 NFkB inh	Jurkat NFkB inh	Mdm2-MdmX inh	CSC inhib	aSyn 5UTR inh	Gli-Sufu antag	Jurkat NFkB conf
COc1ccc(-c2nc(-c3ccc(Br)cc3)no2)c(OC)c1	-139.4	-190.0	-95.9	-30.4	-104.8	-55.5	-78.7
C/C(=N\NC(=O)C(=O)Nc1ccc(C)cc1)c1ccncc1	-2.5	-4.3	4.7	-4.0	13.0	4.4	x
NC(=S)N/N=C/c1ccc(C23CC4CC(CC(C4)C2)C3)cc1	-73.2	-19.8	46.1	113.2*	-309.8	41.2	x
CC(=O)NC12CC3CC(C1)CC(C(=O)OCC(=O)c1cc(C)n(C)c1C)(C3)C2	-143.8	-162.2	-46.5	-12.1	x	-62.7	-61.6
COc1ccc(-n2cc(CNCCCn3ccnc3)c(-c3cccc(F)c3)n2)cc1	0.1	0.0	32.1	2.7	-32.0	23.8	x
CN1CCN(Cc2cc(Cl)c3cccnc3c2OC(=O)c2cccs2)CC1	-15.0	0.0	29.5	17.0	-10.8	-4.6	x
Clc1cccc(C[n+]2cc(-c3ccccc3)n3c2CCC3)c1	-22.6	12.4	30.3	6.9	-11.1	47.8	x
CCn1c(Oc2ccccc2)nc2c1c(=O)n(C)c(=O)n2C	-38.8	9.8	46.1	-19.4	-7.5	20.3	x
Cc1ncc(CO)c2cc(C(=O)Nc3cccc(F)c3)c(=Nc3cccc(C(N)=O)c3)oc12	-7.1	-13.4	22.9	3.0	-15.6	3.8	x
O=C(Nc1ccc(Cl)c(Cl)c1)c1ccccc1	-126.0	-188.0	-166.6	11.4	x	-74.5	-92.8
Cc1ccc2c(c1)sc1nc(=O)n(-c3cccc(Cl)c3)c(=O)n12	-77.6	-166.8	-153.3	33.9	-208.6	-106.2	-34.3
COc1ccc(C(=O)N/C(=C\c2cn(C)c3ccccc23)C(=O)NCCN2CCOCC2)cc1OC	-24.0	7.7	19.2	-7.8	-9.9	39.9	x
Cc1cccc(N2CCN(C(=O)c3c(-c4ccccc4)noc3C)CC2)c1C	-51.0	68.3*	46.1	45.3	64.6*	26.9	40.7
O=S(=O)(NCc1ccccc1)c1ccc(-n2cccn2)cc1	12.1	-4.9	11.7	7.1	6.1	2.5	x
COc1ccc(C(=O)Nc2ncccc2C)cc1S(=O)(=O)N1CCCc2ccccc21	20.9	-6.5	7.9	2.8	15.9	-12.6	x
CCn1c(C(=O)O)c(CC(=O)Nc2ccccc2OC)c2ccccc21	7.7	11.4	-9.7	-4.2	3.5	-3.3	x
O=[N+]([O-])c1ccc2nc(-c3ccc(Cl)cc3)n(OCc3ccccc3)c2c1	-240.5	-199.0	-77.9	28.3	-243.1	-56.9	-88.7
CC(=O)c1cc2c(cc1C)CCCC2(C)C	x	x	x	x	x	-7.9	x
CCOc1ccc(NC(=O)c2ccncc2)cc1	-23.4	-18.0	-4.6	4.4	-23.1	-1.6	x
O=C(Nc1ccc2ccccc2c1)c1cnccn1	-220.0	-183.9	-160.6	1.5	-129.2	-58.7	-107.7
O=C(CSc1nncs1)Nc1ccc2c(c1)OCO2	9.8	-7.4	-4.7	-7.8	-8.5	-4.0	x
O=C(c1c(Cl)nc2sccn12)N1CCN(c2cccc(Cl)c2)CC1	-3.8	60.6*	38.7	-9.5	33.6	-1.6	47.4
CCn1cc(S(=O)(=O)N2CCCC2)cn1	-16.9	-2.9	14.6	-0.8	-10.4	-10.2	x
Cc1ccnc(NC(=O)c2sc3cc(Cl)ccc3c2Cl)c1	-146.0	-165.4	-41.9	12.4	-139.6	-68.8	-56.1
CC12CCC(C(=O)O)(c3nc4cc([N+](=O)[O-])ccc4nc31)C2(C)C (stereo not drawn)	8.3	-10.7	26.2	-7.0	-5.3	11.5	x
SMILES	697 NFkB inh	Jurkat NFkB inh	Mdm2-MdmX inh	CSC inhib	aSyn 5UTR inh	Gli-Sufu antag	Jurkat NFkB conf
C(=N\NC1=Nc2cccc3cccc1c23)/c1ccccc1	-180.9	-167.4	-185.2	-9.5	-255.7	-77.6	-111.5
CC(C)OCCCNC(=O)c1cc2c(=O)n(C)c3ccccc3c2n1C	8.1	-1.0	-19.1	-5.5	1.7	24.2	x
CCc1ccc2oc(-c3ccc(OC)cc3)cc(=Nc3c(C)n(C)n(-c4ccccc4)c3=O)c2c1	-235.6	-232.2	44.8	21.2	-77.3	4.2	-115.0
COc1ccc(-c2cc(=Nc3ccc(C(=O)O)cc3)c3cc(C)ccc3o2)cc1	-142.5	-177.8	-216.2	9.7	4.1	-101.8	-116.2
O=C(/C=C/Nc1ccc(F)c(F)c1)c1cccs1	-240.0	-181.6	-173.4	-6.2	-374.4	-9.6	6.2
COC(=O)c1c(-c2ccccc2)csc1NC(=O)c1ccco1	-219.4	-153.2	-48.7	-3.7	-168.2	-86.6	-69.0
Cc1cccc(N/C=C/C(=O)c2cccs2)c1C	-180.1	-167.5	-186.8	x	-53.0	-73.0	-13.9
O=C(Nc1cccc(Cl)c1)c1nc[nH]c1C(=O)NCc1ccccc1	-8.4	-8.7	21.3	19.8	x	-8.0	x
O=C(Nc1ccc(C2SCCS2)cc1)c1ccccc1	-216.5	-150.0	-84.5	2.0	-88.3	-97.8	-109.8
O=C(Cn1ncn2c(cc3ccccc32)c1=O)NCCCc1ccccc1	17.6	-1.3	14.4	-1.3	26.8	x	x
O=C(NCc1ccc(F)cc1)C(=O)NCC1OCCN1S(=O)(=O)c1cccs1 (stereo not drawn)	5.2	6.1	7.6	-4.9	5.2	-5.0	x
O=C(/C=C/c1ccc(O)c(O)c1)OCCc1ccccc1	-70.9	54.8*	27.7	71.4	-130.9	49.6	4.2
CCOc1ccc(C(c2c(NC(=O)c3ccccc3)sc(C)c2C)N2CCN(CCO)CC2)cc1 (stereo not drawn)	22.6	-2.1	15.4	29.4	-41.9	3.6	x
Cc1ccc2nc(SCC(=O)c3ccccc3)nc(=O)n2c1	-97.3	-224.6	-109.9	-3.6	-111.8	-1.1	-75.0
CCCCCOC(=O)Cn1c(=O)oc2ccccc21	12.3	7.9	22.4	0.0	-0.9	-4.0	x
Cc1ccc2nc(/C(C#N)=C\c3ccc(N4CCOCC4)o3)[nH]c2c1	3.7	15.1	-31.3	6.0	-231.3	1.1	x
O=C(NCCCc1ccc(F)cc1)C1CCC(=O)N(CC2CCCCC2)C1 (stereo not drawn)	10.9	-0.8	-4.3	-1.2	-11.7	-8.3	x
Cc1ccc(NC(=O)Cn2nnc3ccccc3c2=O)cc1C	12.1	-21.8	5.4	x	-16.0	-3.5	x
COc1ccc(-c2nnc(SCC(=O)NC3CCCCC3)n2N)cc1	14.3	-16.8	-25.1	x	x	-6.5	x
Cc1ccc(C2=NNC(c3ccc(Cl)cc3)=Nc3ccccc32)o1	-61.9	-19.1	15.0	-10.7	-61.0	-5.0	x
CN(C)CCn1c(=O)n(Cc2ccccc2)c(=O)c2c3c(sc21)CCCCC3	-5.5	0.8	-3.3	-7.3	-1.4	18.3	x
C=CCn1c2ccccc2c(=O)c2cc(C#CC3(O)CCCCC3)ccc21	-231.1	-276.5	-37.6	-21.4	-169.6	-28.3	-89.1
COc1cccc2sc(Nc3nc(-c4ccccn4)cs3)nc12	-132.2	97.6*	42.7	x	51.9	x	31.8
Cc1onc(-c2ccc(Cl)cc2Cl)c1-c1csc(N/N=C/c2ccccc2Cl)n1	-20.9	16.3	27.0	45.4	35.4	1.4	x

Assay outcomes: PubChem, several laboratories
